Molecular target: PKIG
Experiment: pooled miR-30 sensor sort-seq; sequence = guide strand
Conditions: shRNA

Compared with TAGGTGTCACTTATCCTGGTGG, TAACATCTTGTGGTTACAGTGT is higher in sensor-assay potency score (higher = more potent): -0.436 for the first, -0.118 for the second.

Compared with TCAGGGACCGCATTCCGACGGC, ATGTCAGGGACCGCATTCCGAC is lower in sensor-assay potency score (higher = more potent): -0.897 for the first, -1.85 for the second.

First: TTACAGTGTCTTGAAAGTGTAC
Second: TCACAGCCTCTGAGTCTCCCTG
The sensor-assay potency score (higher = more potent) of the first is higher: -0.626 for the first, -1.09 for the second.

Compared with TGTCCGGTCACAGGAGATGAAG, TTCCTCACGCTCACAGCCTCTG is higher in sensor-assay potency score (higher = more potent): -2.03 for the first, -0.203 for the second.

Going from TTGCCAGCTTCCTTGTCTGGGG to TTGATTGTCAGCTCTCTCCATA, the sensor-assay potency score (higher = more potent) rises from -0.658 to -0.293.

Compared with TCGAGTGCCAGCTCGCCCATGT, TGGGGCGCTTCCCTCCACCTGT is lower in sensor-assay potency score (higher = more potent): -1.07 for the first, -1.57 for the second.

Molecular target: PKLR
Experiment: as above
Conditions: shRNA

Going from TAATTGGACACAGACTTTCAGG to TGTGGCACAGACAACAGGCTTG, the sensor-assay potency score (higher = more potent) rises from -0.61 to -0.0127.

AATCATCATCTTCTGAGCCAGG was tested, and the sensor-assay potency score (higher = more potent) was -0.988.

— the OligoGym collection
